Measured values taken from the supplement of paper PMC10681739.

Molecular target: T1, ETS1 (UniProt P14921)
T1 sequence: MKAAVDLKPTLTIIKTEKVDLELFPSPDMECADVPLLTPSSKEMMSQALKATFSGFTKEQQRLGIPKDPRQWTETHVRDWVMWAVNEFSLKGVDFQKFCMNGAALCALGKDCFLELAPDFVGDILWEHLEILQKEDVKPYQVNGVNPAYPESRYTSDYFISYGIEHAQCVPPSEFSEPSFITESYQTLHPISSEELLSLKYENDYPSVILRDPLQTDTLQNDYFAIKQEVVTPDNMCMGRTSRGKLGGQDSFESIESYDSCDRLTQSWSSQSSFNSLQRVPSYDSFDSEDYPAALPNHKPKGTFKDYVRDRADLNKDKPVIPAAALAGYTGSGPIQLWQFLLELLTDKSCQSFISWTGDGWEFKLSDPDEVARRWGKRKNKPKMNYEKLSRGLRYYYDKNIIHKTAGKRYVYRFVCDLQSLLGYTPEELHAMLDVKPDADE
Assay: ETS1 binding intensity (PBM fluorescence) in presence of RUNX1, normalised to ETS1-only experiment (arbitrary fluorescence units); higher = stronger binding
Conditions: ETS1 concentration 1 nM; RUNX1 concentration 25 nM

Sequence | ETS1 binding intensity
TCCAGGATGTGCTGAACCTCCAGAAACCACCGGCTT | 684
GCGCCCCGTCCTTCCGCAGCCCAACCGCCTCTTCCC | 383
GGTGCCAAGGGCAGAGGATGTGGTGAGGTGTGGAGG | 4410
ATCAAAGAACGGATATTGCTGTGACACCGCGGGGAC | 1560
AAGGACCGACCCGTTTTCCGCCCGCAGCGGAGCTTG | 457
AAAACCTTGTTGAAAGGATGTGGCTTAGCGAGAGGT | 1820
GCTACGGGTTCCCCGGATGGAGCCGCAGTCCGGCCG | 715
AGCACGTCCCCCTTCTTCCTCCCGCAGAGGGCCTGC | 461
CCTCCTGGGAACTTCCTGCGGGGGCCGAAGCTGAAG | 660
TGCCCCCTCCCCCTTCCGCTGTGGCCACCGGCTTTG | 780
GCTATCCCCGCCCCTTCCTGTGGGCTGGCGCCCGAT | 489
GGGGCCCCGGATGCACTGAGCGGCTGCGGCGCGGCT | 642
CTTCCTTCCCTTCCTTCTGCTCCCTCCCACAGCCGC | 436
CACTCCCCCATTCCGGCTGCAGGTTGAGGTTTGGAA | 571
GGAGTGAGGAGGAAGCGGAGGCGAGACCGCGCTCAA | 399
